Pf growth 96h = inhibits malaria parasite growth, 96 h | P. falciparum luciferase reporter growth, 96 h | Potency, µM (titrated, usually from 28.7 µM), without a hit: at the highest dose activity change, negative = inhibition, actives largely listed as inhibitors | AID 504834 | 320,000 compounds, 6.9% hits; further: potency means the concentration at half of the fitted maximal effect; on the % scale 0 is the no-effect control and ±100 the full control effect
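96 h incubation, 37 C, 5% CO2, of luciferase-reporter P. falciparum-infected RBCs (2% hematocrit, 0.05% parasitemia final) with test compounds; endpoint luminescence.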
Pf growth 48h = inhibits P. falciparum growth in the first generation, 48 h. P. falciparum luciferase growth in erythrocytes, 48 h. Potency, µM (doses to about 28.7 µM), for the others: at the highest dose activity change, negative = inhibition, usual class: inhibitors. 310,000 compounds, 5.9% hits. AID 504832; further: potency means the concentration at half of the fitted maximal effect; on the % scale 0 is the no-effect control and ±100 the full control effect
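Firefly luciferase activity from engineered P. falciparum reports growth; inhibitors lower the luminescent signal. Cultures contained 2% hematocrit erythrocytes at 0.1% final parasitemia.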
Shiga inhibitor = inhibitors of Shiga toxin in Vero cells | inhibition, % at 38.7 µM | 290,000 compounds, 9.2% hits | Vero cells, Shiga toxin protein synthesis inhibition reporter; in the data active means inhibition mostly above about 28%, no sharp cut-off; inactive means mostly below about 43%; further: 0% is about no effect
AMA1 RON2 block = inhibitors of Plasmodium falciparum AMA1-RON2 interaction; Potency, µM (titrated, usually from 58.2 µM), inactives show at the top dose activity change, negative = inhibition, usual class: inhibitors; 360,000 compounds, 0.2% hits; AlphaScreen AMA1-biotinylated RON2 peptide binding;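 further: potency means the concentration at half of the fitted maximal effect; 0% = vehicle wells and -100% = peptide control; nearly all actives have a fitted effect of over 45% in size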
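AMA1 (3D7) with his tag at 25 nM final met compounds first, then biotinylated RON2 peptide at 25 nM; detection used donor plus acceptor beads, 10 µg/mL apiece, read by AlphaScreen after 30 min at room temperature.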
HCV inhibitor = blocks hepatitis C virus; Huh7.5.1 HCVcc-Cre infection, luciferase reporter, 44 h; Potency, µM (series often up to 41.8 µM), for inactives: at the top dose activity change, negative = inhibition, hits mostly inhibitors; 340,000 compounds, 3.4% hits; AID 651820; further: potency means the concentration at half of the fitted maximal effect; on the % scale 0 is the no-effect control and ±100 the full control effect
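Reporter virus HCVcc-Cre (~0.5 moi) infects cells exposed to compound; seeding density 1,000 cells/well with 4 h settling beforehand. Luminescence, 15 sec read, taken 44 h post-infection following a 15 min RT substrate incubation.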
Cycloheximide cs = affects cycloheximide protein synthesis inhibition readout, counter-screen. cell reporter, cycloheximide protein synthesis inhibition counterscreen. max response, %. 300,000 compounds, 12% hits. AID 2314; in the data active means max response mostly above about 13%, no sharp cut-off; inactive means mostly below about 14%; further: read at 38.3 µM for the half of the compounds with a filed dose; 0% is about no effect
* marks the source's active call; other numbers are inactive results; [ ] = dose if it differs, or a comment. Most compounds without a hit are left out; they make up all but 21% or so of the library. Unless noted, the call rests on the fitted dose curve; in most records, active means well fitted curve in the direction sought with a large enough effect; inconclusive means small, poorly fitted or top-dose-only effect, or another doubt; inactive means no such curve, though single readings can be large; an effect the other way counts as inactive or inconclusive.

Screening CCn1c(SCC(=O)Nc2cc(C(C)(C)C)nn2-c2ccccc2)nnc1-c1cccs1 returned Pf growth 96h inconclusive, Pf growth 48h -13%, Shiga inhibitor 16, AMA1 RON2 block 30%, HCV inhibitor 16µM* and Cycloheximide cs -1.
For COc1cc(/C=N/NC(=O)c2nnn(-c3nonc3N)c2C(C)C)ccc1OCc1ccccc1 the results were Pf growth 96h 9.3µM*, Pf growth 48h inconclusive, Shiga inhibitor 29, AMA1 RON2 block 0%, HCV inhibitor 14µM* and Cycloheximide cs 13.
`CCOC(=O)c1c(SCCN2CCCCC2)n(-c2ccccc2)c(=S)n(-c2ccccc2)c1=O` gave AMA1 RON2 block 7% and HCV inhibitor inconclusive.
`COCCNC(=O)C1CCCN(C(=O)COc2ccc(C(C)(C)C)cc2)CC1` (stereo unspecified) gave AMA1 RON2 block -6%.
`COc1ccc(O)c(C(=O)CC(=O)c2ccccc2C)c1` gave Pf growth 96h 232%, Pf growth 48h inconclusive, Shiga inhibitor 76*, AMA1 RON2 block -25%, HCV inhibitor inconclusive and Cycloheximide cs 58*.
For N#C/C(=C\c1ccc(N2CCOCC2)o1)c1nc2ccccc2[nH]1 the results were Pf growth 96h 56%, Pf growth 48h 62%, Shiga inhibitor 121*, AMA1 RON2 block 12%, HCV inhibitor inconclusive and Cycloheximide cs 49*.
`O=C1C[C@H]2[C@H](CO)[C@@H](OC(=O)c3ccc(-c4ccccc4)cc3)C[C@H]2O1` gave Pf growth 96h 52%, Pf growth 48h 87%, Shiga inhibitor 109*, AMA1 RON2 block -1%, HCV inhibitor inconclusive and Cycloheximide cs 50*.
For Cc1ccc(C(C)C)c(OCC(=O)Nc2ccc(N3CCOCC3)cc2N2CCOCC2)c1 the results were Pf growth 96h inconclusive, Pf growth 48h inconclusive, AMA1 RON2 block -17% and HCV inhibitor 32µM*.
CC(C)CNC(=O)C1(C)CCCCCN1Cc1ccccc1-c1ccccc1 (stereo unspecified) was read as AMA1 RON2 block -6%.
CCc1ccc2oc(-c3cc(N)cc(C)c3O)nc2c1 was read as Pf growth 96h 29%, Pf growth 48h 193%, Shiga inhibitor 80*, AMA1 RON2 block 13%, HCV inhibitor inconclusive and Cycloheximide cs 36*.
For CCN1CCN(c2cc3c(cc2F)c(=O)c(C(=O)O)cn3C2CC2)CC1 the results were Pf growth 96h 8.3µM*, Pf growth 48h inconclusive, Shiga inhibitor -8, AMA1 RON2 block -1%, HCV inhibitor -10%[8.37 µM] and Cycloheximide cs -3.
Cc1cc(-c2csc(NC(=O)c3ccc(=O)[nH]c3)n2)c(C)n1Cc1ccccc1 was read as Pf growth 96h 37%, Pf growth 48h -4%, Shiga inhibitor -11, AMA1 RON2 block 0%, HCV inhibitor inconclusive and Cycloheximide cs 3.
For COc1cc(F)cc(-c2ccc3c(c2)c(-c2cccs2)c(-c2cc(OC)cc(OC)c2)n3C)c1 the results were Pf growth 96h inconclusive, Pf growth 48h 9.3µM*, AMA1 RON2 block -5% and HCV inhibitor inconclusive.
Screening O=C(O)C1CCN(c2nc(-c3ccccc3)nc3c2oc2ccccc23)CC1 returned Pf growth 96h 12µM*, Pf growth 48h inconclusive, Shiga inhibitor -18, AMA1 RON2 block 5%, HCV inhibitor -7% and Cycloheximide cs 17.
`O=C(Cc1cccc(NC(=O)C2CCCN(C(=O)C3CCCCC3)C2)c1)Nc1cccc(C(=O)N2CCCC2)c1` (stereo unspecified) gave Pf growth 96h inconclusive, Pf growth 48h 4.1µM*, AMA1 RON2 block -4% and HCV inhibitor -20%.
C=CCN(C(C(=O)OC)C(C)C)S(=O)(=O)CCl (stereo unspecified) was read as Shiga inhibitor 0 and Cycloheximide cs 13.
Cc1c(NC(=O)c2cc(-n3cnnc3)ccc2Cl)cccc1-c1nc2ccccc2s1 was read as Pf growth 96h 60%, Pf growth 48h 44%, Shiga inhibitor 37*, AMA1 RON2 block -2%, HCV inhibitor inconclusive and Cycloheximide cs 23*.
CC(=O)Nc1ccc(-n2nnnc2SCC(=O)Nc2cccc(NC(=O)c3ccco3)c2)cc1 was read as Pf growth 96h inconclusive, Pf growth 48h inconclusive, Shiga inhibitor -1, AMA1 RON2 block inconclusive, HCV inhibitor inconclusive and Cycloheximide cs -1.
Screening COc1cccc(N(C(=O)c2csnn2)C(C(=O)NC2CCCC2)c2ccccc2)c1 (stereo unspecified) returned Pf growth 96h 28%, Pf growth 48h inconclusive, Shiga inhibitor -8, AMA1 RON2 block 7%, HCV inhibitor inconclusive and Cycloheximide cs -6.
Screening COc1ccc(CCNC(=O)c2cc(-c3ccncc3)nc3ccc(S(=O)(=O)N4CCOCC4)cc23)cc1OC returned Pf growth 96h inconclusive, Pf growth 48h inconclusive, Shiga inhibitor 6, AMA1 RON2 block 20%, HCV inhibitor 1% and Cycloheximide cs 9.
For CC(C)c1c(C(=O)N/N=C/c2ccc(C(F)(F)F)cc2)nnn1-c1nonc1N the results were Pf growth 96h inconclusive, Pf growth 48h inconclusive, Shiga inhibitor 0, AMA1 RON2 block 7%, HCV inhibitor 5.6µM* and Cycloheximide cs 5.
For O=[N+]([O-])c1ccc(-c2cnc3ccccc3n2)cc1 the results were Pf growth 96h -22%, Pf growth 48h 111%, Shiga inhibitor 32*, AMA1 RON2 block -20%, HCV inhibitor 11% and Cycloheximide cs 26*.
CC(=O)N1CCN(c2ccc(NCc3ccc(C)s3)cc2)CC1 was read as Pf growth 96h inconclusive, Shiga inhibitor -6, AMA1 RON2 block -18%, HCV inhibitor -5% and Cycloheximide cs 9.
O=C(CSc1nnc(-c2ccco2)c(-c2ccco2)n1)c1ccccc1 was read as Pf growth 96h inconclusive, Pf growth 48h -4%, Shiga inhibitor 4, AMA1 RON2 block -8%, HCV inhibitor 2.8µM* and Cycloheximide cs 2.
Screening COc1ccc(COC(=O)c2ccc(Br)c(S(=O)(=O)N3CCOCC3)c2)cc1F returned Pf growth 96h inconclusive, Pf growth 48h 3.3µM*, AMA1 RON2 block -26% and HCV inhibitor inconclusive.
CCSc1nnc(N2C(=O)c3ccc(C(=O)c4ccc(C(=O)O)cc4)cc3C2=O)s1 was read as Pf growth 96h 10µM*, Pf growth 48h 9%, Shiga inhibitor -7, AMA1 RON2 block -3%, HCV inhibitor 11% and Cycloheximide cs 2.
COCCSc1nnc(NC(=O)C2CCCO2)s1 (stereo unspecified) was read as Pf growth 48h 33%, Shiga inhibitor 91*, AMA1 RON2 block 6%, HCV inhibitor 10% and Cycloheximide cs 24*.
Screening COC1CCN(C(=O)c2cc(COc3ccc(-n4cncn4)cc3)on2)CC1 returned Pf growth 96h 12%, Pf growth 48h 1%, Shiga inhibitor 1, AMA1 RON2 block -2%, HCV inhibitor -1% and Cycloheximide cs -3.
For CCN(CC)S(=O)(=O)c1cccc(NC(=O)c2ccc(SC)cc2OC)c1 the results were Pf growth 96h inconclusive, Pf growth 48h inconclusive, Shiga inhibitor 19, AMA1 RON2 block -18%, HCV inhibitor 11µM* and Cycloheximide cs 8.
O=C(CSc1ccccc1)Nc1ccc2c(c1)OCO2 was read as Pf growth 96h -20%, Pf growth 48h 169%, Shiga inhibitor 65*, AMA1 RON2 block -7%, HCV inhibitor 0% and Cycloheximide cs 47*.
